# BAZ2B block: inhibitors of human BAZ2B bromodomain. Q9UIF8. AID 504333. hit rate 4.4% among 360,000. AlphaScreen BAZ2B-H3K14Ac peptide displacement. Potency, µM (titrated, usually from 114 µM), hits mostly inhibitors; also: nearly all actives have a fitted effect of over 60% in size
#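 AlphaScreen displacement: compounds (up to 110uM) incubated 30 min at room temperature with a preformed 50 nM BAZ2B/50 nM biotinylated H3K14Ac peptide complex in PBS pH 7.4 with Tween-20. Donor and acceptor beads at 10 ug/mL final added, 20 min light-protected before reading.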
# G9a inh: inhibitors of human histone lysine methyltransferase G9a; Q96KQ7; G9a H3K9 monomethylation, AlphaScreen, 2 h; Potency, µM (series often up to 102 µM), hits mostly inhibitors; hit rate 8.8% among 350,000; also: nearly all actives have a fitted effect of over 75% in size
# Target sequence (Q96KQ7 913-1193 limits assumed): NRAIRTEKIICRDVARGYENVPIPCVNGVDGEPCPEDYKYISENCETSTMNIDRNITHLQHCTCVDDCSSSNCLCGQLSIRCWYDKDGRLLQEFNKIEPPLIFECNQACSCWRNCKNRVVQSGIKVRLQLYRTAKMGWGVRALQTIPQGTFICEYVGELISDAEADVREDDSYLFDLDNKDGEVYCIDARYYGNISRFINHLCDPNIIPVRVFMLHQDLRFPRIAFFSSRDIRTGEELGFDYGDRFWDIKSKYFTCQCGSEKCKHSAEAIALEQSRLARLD
#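 Chemiluminescent proximity detection of H3K9 monomethylation, read after 10 min bead incubation in the dark. Reaction: 20 nM G9a, 500 nM biotin-H3K9 peptide, 20 uM SAM cofactor, 2 h, room temperature, following 15 min enzyme-compound preincubation.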
# TDP1 block: blocks human tyrosyl-DNA phosphodiesterase 1 | Q9NUW8 | recombinant TDP1, AlphaScreen DNA substrate cleavage | Potency, µM (highest dose often 130 µM), usual class: inhibitors | hit rate 0.28% among 350,000 | AID 485290; also: nearly all actives have a fitted effect of over 40% in size
#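 E. coli-derived human Tdp1, 1 nM final. Cpd preinc 15 min RT; substrate 15 nM final, 5 min RT; AS bead mix 10 ug/ml final, 10 min RT. Signal loss = tyrosine-FITC cleavage. No-enzyme wells = max signal.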
# Sfp PPTase inh: inhibitors of Bacillus subtilis Sfp phosphopantetheinyl transferase; Q9F4F7; AID 1490; Potency, µM, most hits filed as inhibitors; hit rate 3.5% among 310,000; Biochemical Sfp PPTase activity, qHTS;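 also: the enzyme is Sfp with the accession as filed and its product quenches rhodamine fluorescence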
#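 Sfp 15 nM + cpd, 15 min RT; start w/ rhodamine-CoA 5 uM, BHQ-2-YbbR 12.5 uM (final); 50 mM Hepes pH 7.6, 10 mM MgCl2, 0.01% NP-40, 0.01% BSA; read 525/598 nm at 0 and 30 min.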
# HP1b binding inh: inhibitors of HP1-beta chromodomain binding to methylated histone tails. P83916. AlphaScreen HP1-beta / biotin-H3K9me3 peptide binding. Potency, µM (titrated, usually from 114 µM), actives largely listed as inhibitors. hit rate 0.56% among 390,000; also: nearly all actives have a fitted effect of over 70% in size
# Target sequence (P83916 whole entry, looked up): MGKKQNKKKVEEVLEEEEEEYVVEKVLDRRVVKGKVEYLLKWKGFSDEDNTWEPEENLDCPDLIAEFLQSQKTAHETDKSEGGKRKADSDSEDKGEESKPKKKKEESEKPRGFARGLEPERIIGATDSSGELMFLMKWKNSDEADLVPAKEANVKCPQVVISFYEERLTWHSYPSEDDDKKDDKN
#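 Compound inhibition of the preformed complex between 50 nM HP1-beta and 50 nM biotinylated H3K9me3 peptide was read by AlphaScreen. Buffer was PBS pH 7.4 with 0.01% Tween-20. Incubations ran 30 min at room temperature, with 10 ug/mL donor/acceptor beads.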
# JMJD2A Tudor: inhibitors of human JMJD2A Tudor domain; O75164; AlphaScreen JMJD2A-Tudor / H3K4me3 peptide binding; Potency, µM (top dose mostly 114 µM), most hits filed as inhibitors; hit rate 4.4% among 390,000; AID 504339; also: nearly all actives have a fitted effect of over 50% in size
# A number is an active result; . = inactive; ? = inconclusive; / = no result shown; ! = a repeat was not active; [ ] = another dose, or the depositor's remark. Sampled rows, rich in hits. Any-hit rate of the full collection: about 12%. Calls follow the shape of the dose curve; as a rule, active = well fitted curve in the direction sought with a large enough effect; inconclusive = small, poorly fitted or top-dose-only effect, or another doubt; inactive = no such curve, though single readings can be large; an effect the other way counts as inactive or inconclusive.
SMILES,BAZ2B block,G9a inh,TDP1 block,Sfp PPTase inh,HP1b binding inh,JMJD2A Tudor
Cn1c(N)c(C(=O)Nc2cccc(Cl)c2)c(=O)n(C)c1=O,.,.,/,.,.,.
CO/N=C(/C(=O)N[C@@H]1C(=O)N2C(C(=O)O)=CCS[C@H]12)c1cnc(N)s1,.,/,/,79µM,/,/
O=C(Nc1cccc2ncccc12)c1ccc(Cl)cc1,11.2µM,7.08µM,.,.,?,3.16µM
Oc1ccc(/C=N/NC(=S)NCCN2CCOCC2)c(O)c1,10µM,?,.,.,.,56µM
Cc1cc2ccccn2c1C(=O)c1ccc(NN)c([N+](=O)[O-])c1,18µM,10µM,.,.,32µM,40µM
O=C(Nc1nc(COc2ccccc2)cs1)C12CC3CC(CC(C3)C1)C2,.,45µM,.,.,.,.
Cc1cc2c(s1)c1cnn(Cc3c(F)c(F)c(C)c(F)c3F)c(=O)c1n2C,/,/,/,/,/,.
COc1cc(SC)ccc1C(=O)OCC(=O)NC1CCCCC1,.,.,.,.,.,.
Cc1cc(/C=C2\SC(=S)NC2=O)c(C)n1C1CC1,45µM,?,.,.,.,45µM
C=CCn1c(SCc2cccc3ccccc23)nnc1-c1cccnc1,.,/,.,.,.,.
COc1ccc(C2=C(C(C)=O)Sc3nnc(-c4ccccc4)n3N2C(C)=O)cc1,.,.,.,/,.,.
CC[C@H](C)[C@H](NC(=O)[C@H](Cc1ccc(O)cc1)NC(=O)[C@@H](NC(=O)[C@H](CCCN=C(N)N)NC(=O)[C@@H](N)CC(=O)O)C(C)C)C(=O)N[C@@H](Cc1ccc(N)cc1)C(=O)N1CCC[C@H]1C(=O)N[C@@H](Cc1ccccc1)C(=O)O,/,/,.,.,/,/
COc1cccc(-n2cc3c(=O)n(C)c(=O)n(C)c3c2)c1,?,35.5µM,.,.,.,.
CCSC1=C(C#N)C(c2ccc(OC)c(OC)c2)CC(=O)N1 (centres undefined),.,.[12.7 µM],.,.,.,.
O=S(=O)(c1ccccc1)N1CCN(S(=O)(=O)N2CCCCCC2)CC1,.,.,.,.,.,.
CCCCCCSc1cccc(-c2nc3ccc(Cl)cn3c2NCCCC)c1,/,/,/,/,.,.
Cc1ccc(CN2CCN(/N=C/c3cccs3)CC2)cc1,44.7µM,?,.,.,?,.
CCOc1ccc(CN(C)CC(=O)Nc2cccc(S(=O)(=O)N(C)c3ccccc3)c2)cc1,/,5µM,.,.,?,22µM
Cc1cccc(NC2=C(C#N)C(=O)NC3(CCCC3)S2)c1,.,?,.,18µM,.,.
Cc1ccc(/C=N/N2CCN(Cc3ccccc3)CC2)s1,7.08µM,.[0.501 µM],.,.,?,50.1µM
CC(=O)N1CCOc2cc(S(=O)(=O)N(C)Cc3ccccc3)c(Cl)cc21,.,.,.,/,.,.
O=C(c1ccncc1)N(c1ccc2oc3c(c2c1)CCCC3)S(=O)(=O)c1ccc(F)cc1,?,79.4µM,.,.,.,.
COc1cc(/C=C2\SC(=O)N(CC(=O)Nc3cccc(C)c3)C2=O)cc([N+](=O)[O-])c1O,40µM,14µM,.,.,28µM,18µM
COc1ccc(Br)cc1/C=c1\sc2nc(-c3ccco3)nn2c1=O,16µM,?,/,?,.,45µM
CCOC(=O)CN1N=C(/C=C/c2ccc(C(C)C)cc2)CCC1=O,.,.,.,.,.,.
SMILES,BAZ2B block,G9a inh,TDP1 block,Sfp PPTase inh,HP1b binding inh,JMJD2A Tudor
CC(C)(C)C1CCC(=NNc2ccc(S(N)(=O)=O)cc2[N+](=O)[O-])CC1 (centres undefined),?,25.1µM,.,.,.,?
O=[N+]([O-])c1cc(C(F)(F)F)cc([N+](=O)[O-])c1NCCN1CCNCC1,.,.[0.501 µM],/,.,.,.
O=c1[nH]c(NC2CCCCC2)c([N+](=O)[O-])c(=O)[nH]1,.,.,.,.,.,.
O=C1c2ccccc2C(=O)C1Cc1cccc2ccccc12,?,50µM,.,.,.,?
COc1ccccc1-n1c(CCC(=O)O)ccc1-c1ccccc1,?,.,/,.,.,.
Cn1c(CCc2nc3ccccc3[nH]2)n[nH]c1=S,.,?,.,?,.,7.9µM
ON(CCc1ccccn1)CCc1ccccn1,/,/,/,/,.,14.1µM
Cc1sc2nc3n(c(=O)c2c1C)CCCCC3,.,.,.,.,.,.
C=CCOc1ccccc1CN1CCCC(CCC(=O)N(C)CCc2ccccn2)C1 (centres undefined),.,.,/,.,.,.
N#Cc1cc2cc3ccccc3nc2n2c(=O)c3ccccc3nc12,.,.,.,.,?,.
CCNc1ccc(S(=O)(=O)N(C)C)cc1NCC(=O)Nc1ccc(F)c(Cl)c1,?,50µM,.,.,?,?
Fc1cccc(F)c1-c1nc(-c2ccncc2)no1,.,.,.,.,.,.
NC(=O)C[C@@H]1NC(=O)c2cc([N+](=O)[O-])cc(F)c2NCCCC[C@@H](C(N)=O)NC(=O)[C@H](CO)NC1=O,?,50µM,.,.,/,/
CC1(C)Oc2ccc3ccc(=O)oc3c2/C(=C/Nc2ccccn2)C1=O,.,.,.,.,.,?
OC1CCN(C(=S)Nc2ccc(Nc3ccccc3)cc2)CC1,?,?,.,17.8µM,.,.
Cc1ccc(-n2c(=O)[nH]c3cc(C(=O)NCCc4ccccc4)ccc3c2=O)cc1,.,.,.,/,.,.
COc1ccc(-c2csc(Nc3ccc(S(N)(=O)=O)cc3)n2)cc1,50.1µM,.[2.33 µM],.,?,.,.
O=S(=O)(NCCc1c[nH]c2ccccc12)c1ccc(F)cc1,/,/,/,/,.,?
Cc1ccc2nc(Cl)c(/C=N/NC(=O)c3ccccc3O)cc2c1,.,?,.,.,.,?
COc1cccc(/C=N/Nc2snc(SC)c2C#N)c1O,.,50µM,.,.,.,.
CCOC(=O)N1CCC(NC(=O)Cn2ncc3ccccc32)CC1,.,.,.,.,.,.
COC(=O)NCc1ccc2c(c1)OCO2,.,.[12.7 µM],.,.,.,.
O=C(O)c1ccc(N=Nc2c(O)[nH]c3cc(Cl)ccc23)cc1,.,.,/,.,.,.
Cc1ccc(C)c(NS(=O)(=O)c2ccc3c4c(cccc24)C(=O)N3)c1,.,.,.[12.3 µM],/,.,.
COC(=O)c1c(-c2cccs2)csc1NC(=O)COc1ccc(C)cc1,.,?,/,/,.,.
SMILES,BAZ2B block,G9a inh,TDP1 block,Sfp PPTase inh,HP1b binding inh,JMJD2A Tudor
O=C(Nc1ccccc1N1CCOCC1)c1cc(-c2ccco2)nc2ccccc12,50µM,?,.,.,?,?
Cc1cccc(Nc2nc3ccccc3s2)c1C,.,.,.,.,.,.
Cc1ccc(S(=O)(=O)n2c(N)nc3ccccc32)cc1,.,50µM,/,.,.,.
C/C(=N\Nc1nc2ccccc2[nH]1)c1ccc(Cl)s1,?,20µM,.,.,.,?
CCOC(=O)c1cnc2c(OC)cccc2c1N1CCN(c2ccc(OC)cc2)CC1,11µM,?,.,?,?,.[11.4 µM]
Cc1cnc2c(C(=O)O)cnn2c1,?,56µM,.,.,?,?
CCOc1ccc(NC(=O)C2CC(=O)N(c3ccc(C(C)C)cc3)C2)cc1 (centres undefined),.,.,/,/,.,.
Cc1cccc(OCCNc2cc(N3CCN(C)CC3)ccc2[N+](=O)[O-])c1,?,.,.,.,50µM,40µM
N#Cc1ccccc1OCC(=O)Nc1cc(S(=O)(=O)N2CCCCC2)ccc1N1CCOCC1,/,/,/,/,.,.

# Screening results from PubChem BioAssay.
